Calls of active or inactive are those of the source. Unless noted, no rule for the calls is given here.
Assays:
[1] = tested on: Wnt5a (protein binding on small-molecule microarray); test: small molecules binding Wnt5a protein – biophysical, small-molecule microarray, 635/667 nm fluorescence, primary screen (AID 1142); conditions: 635 nm fluorescence, higher = more signal;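 also: fluorescence read at 667 nm with signal to noise per printed feature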
[2] = ATP-based viability of Huh7 replicon cells – cell-based, CellTiter-Glo luminescence, basal, 48 h, cytotoxicity control for HCV replication inhibitor project, primary screen (AID 1143); conditions: higher = more signal, called active from +8 up or from −8 down;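 also: Huh7 hepatoma cells carrying a hepatitis C replication reporter with no stimulus; test concentration not given here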
[3] = Pseudomonas biofilm growth suppression – PAO1 strain, BacTiter-Glo luminescence, LB-PBS, primary screen (AID 1144); conditions: P. aeruginosa PAO1 biofilm, 12 h, higher = more signal
[4] = basal CRE-LacZ reporter activity in PC12 – cell-based, unstimulated, primary screen (AID 1145); conditions: no forskolin, luminescence, 4.5 h, higher = more signal, called active from +8 up or from −8 down
[5] = forskolin-driven CRE-LacZ activity in PC12 – cell-based, CRE-LacZ reporter, forskolin-stimulated, primary screen (AID 1146); conditions: luminescence, 4.5 h, higher = more signal, called active from +8 up or from −8 down;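 also: PC12 cells with 6xCRE LacZ reporter stimulated by forskolin 10 µM; beta-galactosidase reporter signal reflecting CREB driven transcription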
[6] = biological target: Streptavidin (Streptomyces avidinii) (UniProt P22629); test: compounds binding control protein streptavidin – biophysical, small-molecule microarray, 635/667 nm fluorescence, artefact control for SMM compound annotation, primary screen (AID 1147); conditions: higher = more signal;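 also: signal reflects streptavidin binding to arrayed compounds as a control protein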
Chain of Streptavidin (Streptomyces avidinii) (P22629 whole entry, looked up): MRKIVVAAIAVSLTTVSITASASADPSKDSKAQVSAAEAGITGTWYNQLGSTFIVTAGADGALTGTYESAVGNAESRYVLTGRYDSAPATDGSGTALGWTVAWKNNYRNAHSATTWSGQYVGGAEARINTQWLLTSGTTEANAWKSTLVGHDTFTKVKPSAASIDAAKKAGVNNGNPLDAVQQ

[7] = probe aInhba binding on compound microarray – biochemical, small-molecule microarray, 635/667 nm fluorescence, primary screen (AID 1148); conditions: higher = more signal;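 also: score merges 667nm spot fluorescence with signal-to-noise for antibody binding to printed compounds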
Torsin-1A (Homo sapiens) [8] = biological target: Torsin-1A (Homo sapiens) (UniProt O14656); test: TOR1A wild-type binding on microarray – cell lysate, small-molecule microarray, lysate, 635/667 nm, primary screen (AID 1149); conditions: COS7 hTOR1A-WT lysate, 635 nm fluorescence, higher = more signal
Chain of Torsin-1A (Homo sapiens) (O14656 whole entry, looked up): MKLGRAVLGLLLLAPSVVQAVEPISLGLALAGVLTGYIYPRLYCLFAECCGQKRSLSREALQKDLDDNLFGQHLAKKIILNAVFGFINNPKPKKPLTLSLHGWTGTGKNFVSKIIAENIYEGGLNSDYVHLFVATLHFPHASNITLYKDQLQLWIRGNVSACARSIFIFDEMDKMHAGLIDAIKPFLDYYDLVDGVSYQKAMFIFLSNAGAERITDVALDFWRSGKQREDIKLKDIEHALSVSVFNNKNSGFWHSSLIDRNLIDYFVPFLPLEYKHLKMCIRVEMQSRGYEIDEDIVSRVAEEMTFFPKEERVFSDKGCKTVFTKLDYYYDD

Torsin-1A (Homo sapiens) [9] = biological target: Torsin-1A (Homo sapiens) (UniProt O14656); test: torsin A mutant lysate binding on microarrays – cell lysate, small-molecule microarray, COS7 lysate, 635/667 nm fluorescence, primary screen (AID 1150); conditions: COS7 hTOR1A mutant lysate, 635 nm fluorescence, higher = more signal;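 also: score pools 667 nm emission and signal to noise measuring lysate protein binding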
[10] = tested on: Sonic hedgehog protein (Shh); test: Sonic hedgehog microarray binding compounds – biochemical, small-molecule microarray, 635/667 nm fluorescence, primary screen (AID 1151); conditions: 635 nm fluorescence, higher = more signal;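 also: Shh protein binding to compounds spotted on small-molecule microarray slides; score combines spot fluorescence intensity with signal-to-noise across triplicate slides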
[11] = optical density shifts of acrAB sulA E. coli – strain DRC41, OD650, 48 h, E. coli filamentation inducer project, primary screen (AID 1152); conditions: higher = more signal, called active from +8 up or from −8 down;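 also: E. coli MC1000 strain DRC41 lacking acrAB efflux pump and sulA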
[12] = probe aLefty1 binding on compound microarray – biochemical, small-molecule microarray, 635/667 nm fluorescence, primary screen (AID 1153); conditions: higher = more signal;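 also: score merges spot fluorescence with signal-to-noise ratio from the scanned slide images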
[13] = plasmodial surface anion channel blockers, osmotic lysis – cell-based, P. falciparum Indochina, OD700, 1 h, primary screen (AID 1154); conditions: P. falciparum Indochina infected RBC osmotic lysis, higher = more signal, called active from +8 up or from −8 down
[14] = plasmodial surface anion channel blockers, osmotic lysis – cell-based, P. falciparum Indochina, OD700, 2 h, primary screen (AID 1155);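 also: lysis reports solute entry through the parasite surface anion channel PSAC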; conditions: P. falciparum Indochina infected erythrocytes, higher = more signal, called active from +8 up or from −8 down
[15] = changes in parasitized red cell lysis, either direction – P. falciparum Indochina, OD700, 3 h, PSAC antagonist project, primary screen (AID 1156); conditions: P. falciparum-infected erythrocytes, osmotic lysis, higher = more signal, called active from +8 up or from −8 down
[16] = plasmodial surface anion channel blockers, osmotic lysis – cell-based, P. falciparum Indochina, OD700, 18 h, primary screen (AID 1157); conditions: P. falciparum Indochina infected erythrocytes, osmotic lysis OD700, 18 h; higher = more signal, called active from +8 up or from −8 down
[17] = S6 kinase pathway phospho-S6 level changes – cell-based, A549, cytoblot, luminescence, serum-stimulated, primary screen (AID 1158); conditions: 5 h, higher = more signal;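 also: serum-stimulated A549 lung adenocarcinoma cells; signal is phosphorylated S6 detected by cytoblot immunostaining with HRP secondary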
[18] = biological target: NADPH oxidase 2 (Homo sapiens) (UniProt P04839); test: compounds shifting NOX2 Amplex Red fluorescence – cell-based, HEK293-NOX2, PMA-stimulated, NOX inhibitor project, primary screen (AID 1159); conditions: 45 min, higher = more signal, called active from +8 up or from −8 down; also: test concentration not given here
Chain of NADPH oxidase 2 (Homo sapiens) (P04839 whole entry, looked up): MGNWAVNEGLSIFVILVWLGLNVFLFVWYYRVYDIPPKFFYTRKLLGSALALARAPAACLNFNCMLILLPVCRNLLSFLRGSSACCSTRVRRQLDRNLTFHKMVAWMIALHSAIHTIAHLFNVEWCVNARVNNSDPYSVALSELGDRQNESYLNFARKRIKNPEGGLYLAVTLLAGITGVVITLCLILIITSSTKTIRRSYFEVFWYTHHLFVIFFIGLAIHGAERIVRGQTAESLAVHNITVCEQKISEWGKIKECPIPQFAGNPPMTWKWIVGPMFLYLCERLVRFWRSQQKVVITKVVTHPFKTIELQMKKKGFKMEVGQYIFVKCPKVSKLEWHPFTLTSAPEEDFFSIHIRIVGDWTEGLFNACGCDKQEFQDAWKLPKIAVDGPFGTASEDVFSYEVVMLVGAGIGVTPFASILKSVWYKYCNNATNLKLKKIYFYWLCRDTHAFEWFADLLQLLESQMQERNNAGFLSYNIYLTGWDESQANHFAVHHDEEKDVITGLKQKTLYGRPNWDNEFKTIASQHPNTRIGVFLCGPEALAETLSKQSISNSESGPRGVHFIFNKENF

[19] = biological target: NADPH oxidase 4 (Homo sapiens) (UniProt Q9NPH5); test: compounds shifting NOX4 Amplex Red fluorescence – cell-based, HEK293-NOX4, tetracycline-induced, NOX inhibitor project, primary screen (AID 1160); conditions: HEK293-NOX4, Amplex Red H2O2 fluorescence, 45 min; higher = more signal, called active from +8 up or from −8 down
Chain of NADPH oxidase 4 (Homo sapiens) (Q9NPH5 whole entry, looked up): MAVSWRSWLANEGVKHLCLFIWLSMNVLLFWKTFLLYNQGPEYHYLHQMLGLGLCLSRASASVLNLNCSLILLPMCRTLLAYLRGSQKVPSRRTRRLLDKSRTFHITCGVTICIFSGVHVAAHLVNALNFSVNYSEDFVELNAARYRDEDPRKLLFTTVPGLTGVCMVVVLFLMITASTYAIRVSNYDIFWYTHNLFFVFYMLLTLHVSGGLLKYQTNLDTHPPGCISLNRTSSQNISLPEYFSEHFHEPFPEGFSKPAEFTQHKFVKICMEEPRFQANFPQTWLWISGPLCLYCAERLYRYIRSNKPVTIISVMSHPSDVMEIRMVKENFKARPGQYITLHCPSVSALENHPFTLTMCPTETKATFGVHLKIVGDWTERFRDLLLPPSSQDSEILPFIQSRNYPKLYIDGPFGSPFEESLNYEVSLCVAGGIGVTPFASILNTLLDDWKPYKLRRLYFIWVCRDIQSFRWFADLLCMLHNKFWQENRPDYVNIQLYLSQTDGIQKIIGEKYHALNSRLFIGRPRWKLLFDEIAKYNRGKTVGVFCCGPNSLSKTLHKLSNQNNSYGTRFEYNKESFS

[20] = biological target: NADPH oxidase 5 (Homo sapiens) (UniProt Q96PH1); test: compounds shifting NOX5 Amplex Red fluorescence – cell-based, HEK293-NOX5, NOX inhibitor project, primary screen (AID 1161); conditions: HEK293-NOX5, ionomycin, 45 min, higher = more signal
Chain of NADPH oxidase 5 (Homo sapiens) (Q96PH1 whole entry, looked up): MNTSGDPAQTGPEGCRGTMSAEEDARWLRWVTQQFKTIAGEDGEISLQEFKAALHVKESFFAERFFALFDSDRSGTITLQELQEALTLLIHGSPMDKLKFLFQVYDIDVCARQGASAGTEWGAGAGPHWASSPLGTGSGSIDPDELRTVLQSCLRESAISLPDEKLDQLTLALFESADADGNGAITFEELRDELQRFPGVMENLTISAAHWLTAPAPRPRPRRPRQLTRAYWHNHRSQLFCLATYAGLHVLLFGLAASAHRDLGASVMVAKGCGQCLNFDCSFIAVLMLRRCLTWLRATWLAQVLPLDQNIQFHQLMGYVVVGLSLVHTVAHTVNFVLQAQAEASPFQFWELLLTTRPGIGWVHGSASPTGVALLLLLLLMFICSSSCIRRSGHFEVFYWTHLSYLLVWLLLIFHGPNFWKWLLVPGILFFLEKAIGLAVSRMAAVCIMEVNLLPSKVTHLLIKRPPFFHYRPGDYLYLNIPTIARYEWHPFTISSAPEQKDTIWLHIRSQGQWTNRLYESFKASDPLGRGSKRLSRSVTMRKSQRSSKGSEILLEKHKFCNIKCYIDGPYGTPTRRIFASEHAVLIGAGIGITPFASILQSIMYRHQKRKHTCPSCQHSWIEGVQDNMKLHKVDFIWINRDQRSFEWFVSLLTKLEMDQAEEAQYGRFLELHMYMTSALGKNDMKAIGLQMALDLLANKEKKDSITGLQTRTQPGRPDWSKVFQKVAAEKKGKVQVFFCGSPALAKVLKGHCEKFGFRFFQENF

Row | Compound | composite z-score [1] | z-score [2] | z-score [3] | z-score [4] | z-score [5] | composite z-score [6] | composite z-score [7] | composite z-score (Torsin-1A (Homo sapiens) [8]) | composite z-score (Torsin-1A (Homo sapiens) [9]) | composite z-score [10] | z-score [11] | composite z-score [12] | z-score [13] | z-score [14] | z-score [15] | z-score [16] | z-score [17] | z-score [18] | z-score [19] | z-score [20]
1 | C=CC[C@@H]1C=C[C@H](ON=C(C)CCC(=O)OC[C@H]2O[C@H](c3ccccc3)C=C[C@@H]2Oc2ccc(OC)cc2)[C@@H](CO)O1 | -0.278 | -1.08 (inactive) | -0.743 (inactive) | -0.24 (inactive) | -0.24 (inactive) | -0.586 | -0.128 | -0.957 | -0.587 | -0.317 | 0.871 (inactive) | -0.291 | 10.9 (active) | 1.25 (inactive) | 1.2 (inactive) | 0.637 (inactive) | -0.0785 | -3.06 (inactive) | 0.605 (inactive) | -2.79
2 | COC(=O)CC=C[C@@H](C)[C@@H](C=NO[C@@H](C)c1cc(-c2c(C)cc(C)cc2C)no1)NS(=O)(=O)c1ccc(C)cc1 | -0.475 | -2.83 (inactive) | 0.054 (inactive) | 4.2 (inactive) | 0.0267 (inactive) | -0.195 | -0.261 | -1.05 | -1.32 | -1.63 | -0.466 (inactive) | 0.0437 | 1.34 (inactive) | -0.745 (inactive) | 0.971 (inactive) | -1.89 (inactive) | 1.13 | -0.868 (inactive) | -0.115 (inactive) | -1.47
3 | CC(=O)Nc1ccc([C@@H]2N[C@H](C(=O)O)CC[C@H]2C)cc1 | 0.101 | 0.138 (inactive) | -1.51 (inactive) | -0.884 (inactive) | -1.21 (inactive) | -0.0013 | -0.101 | 0.746 | 0.371 | 0.2 | 0.961 (inactive) | -0.017 | -0.188 (inactive) | 0.182 (inactive) | -0.23 (inactive) | -0.267 (inactive) | 0.699 | -0.121 (inactive) | 0.195 (inactive) | 0.13
4 | COc1cccc([C@H]2Oc3ccc(OC)cc3C(=NO[C@H](C)c3cn([C@H](CO)Cc4ccccc4)nn3)[C@@H]2O)c1 | -0.0943 | 0.474 (inactive) | 0.829 (inactive) | 3.87 (inactive) | -0.345 (inactive) | -0.706 | -0.104 | -0.0667 | 1.44 | 0.326 | 0.348 (inactive) | -0.142 | 1.38 (inactive) | 0.0637 (inactive) | 0.151 (inactive) | 0.22 (inactive) | -0.16 | -0.809 (inactive) | 0.364 (inactive) | -0.781
5 | COC(=O)C1=C(C)N(Cc2ccccc2)[C@]23O[C@](C(=O)OC)(C(=O)N2[C@@H]1c1ccccc1)C(C(=O)OC)=C3C(=O)OC | 0.256 | -4.08 (inactive) | -1.25 (inactive) | 1.92 (inactive) | -1.61 (inactive) | 0.252 | 0.095 | 0.199 | 0.454 | 0.657 | 0.214 (inactive) | 0.0774 | 2.05 (inactive) | -0.468 (inactive) | 0.323 (inactive) | -1.52 (inactive) | 2.22 | 0.826 (inactive) | 0.109 (inactive) | 2.03
6 | O=C1C[C@@H](O)[C@@H](O)[C@@H]2[C@@H]3C(=O)N(Cc4ccccc4)C(=O)[C@@H]3CC[C@@H]12 | 0.19 | 0.398 (inactive) | -0.593 (inactive) | 1.06 (inactive) | 0.113 (inactive) | 0.413 | 0.0391 | 0.498 | 0.35 | 0.772 | -0.861 (inactive) | -0.0559 | -0.0483 (inactive) | 0.141 (inactive) | 0.0313 (inactive) | -0.014 (inactive) | -0.224 | 1.04 (inactive) | 0.286 (inactive) | -0.0644
7 | C=COC[C@@H]1CN2[C@@H](CC[C@@H](C)[C@@H]2c2ccc(Br)cc2)C(=O)O1 | -0.219 | -2.67 (inactive) | -1.06 (inactive) | 6.83 (inactive) | -0.544 (inactive) | -0.505 | -0.253 | 0.348 | -0.051 | -0.211 | -0.778 (inactive) | -0.0984 | 2.08 (inactive) | -0.0728 (inactive) | 0.429 (inactive) | -0.959 (inactive) | 0.993 | 0.723 (inactive) | -0.595 (inactive) | -1.14
8 | CO[C@H]1COC(=O)[C@H](C)NC(=O)CC=C[C@@H](C)[C@H](OC)COC(=O)[C@@H](OCc2ccccc2)C=C[C@@H]1C | -0.0911 | 0.382 (inactive) | 0.213 (inactive) | 0.971 (inactive) | -0.262 (inactive) | -0.697 | -0.0791 | 0.57 | -0.0163 | 0.683 | 0.31 (inactive) | -0.0544 | -0.352 (inactive) | 0.101 (inactive) | 0.912 (inactive) | 0.378 (inactive) | -0.191 | 1.18 (inactive) | 0.332 (inactive) | -0.017
9 | COc1ccc(C#C[C@@H]2C=C[C@H](OC(C)=O)[C@@H](COC(C)=O)O2)cc1 | 0.392 | -3.46 (inactive) | 0.132 (inactive) | 0.291 (inactive) | 1.08 (inactive) | 0.271 | 0.0442 | 0.244 | 0.267 | 0.882 | 0.381 (inactive) | -0.193 | 1.96 (inactive) | 0.141 (inactive) | -0.544 (inactive) | -0.0979 (inactive) | -0.394 | 1.38 (inactive) | 0.59 (inactive) | 0.89

Source: PubChem BioAssay
